# Experimental data taken from PubChem BioAssay.
# Calls of active or inactive are those of the source. Unless noted, the rule behind the calls is not given here.
# Experiments:
# [1] = tested on: XIP peptide (Xip251-270) binding; assay: XIP fragment 251-270 binding compounds – biochemical, small-molecule microarray, fluorescence 635/667 nm, 0.1 µg/mL protein, primary screen (AID 1182); details: fluorescent protein binding, 635 nm, higher = more signal, called active from +8 up or from −8 down
# XIP peptide (Xip251-270) = assay: compounds binding XIP fragment 251-270 – biochemical, small-molecule microarray, fluorescence 635/667 nm, 0.5 µg/mL protein, primary screen (AID 1183); details: fluorescence 635 nm, higher = more signal
# [2] = blood-stage malaria parasite viability loss – strain 3D7, DAPI fluorescence, 100 nL, primary screen (AID 1184);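 note: parasites grown inside human red blood cells in medium with human serum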; details: P. falciparum 3D7 growth, 3 d, higher = more signal
# [3] = target: Homeobox protein Hox-A13 (Mus musculus) (UniProt Q62424); assay: disruptors of Hoxa13 oligonucleotide interaction – biochemical, fluorescence polarization, labeled oligonucleotide, primary screen (AID 1185); details: Hoxa13:DNA binding, 15 min, higher = more signal, called active from +8 up or from −8 down
# Chain of Homeobox protein Hox-A13 (Mus musculus) (Q62424 whole entry, looked up): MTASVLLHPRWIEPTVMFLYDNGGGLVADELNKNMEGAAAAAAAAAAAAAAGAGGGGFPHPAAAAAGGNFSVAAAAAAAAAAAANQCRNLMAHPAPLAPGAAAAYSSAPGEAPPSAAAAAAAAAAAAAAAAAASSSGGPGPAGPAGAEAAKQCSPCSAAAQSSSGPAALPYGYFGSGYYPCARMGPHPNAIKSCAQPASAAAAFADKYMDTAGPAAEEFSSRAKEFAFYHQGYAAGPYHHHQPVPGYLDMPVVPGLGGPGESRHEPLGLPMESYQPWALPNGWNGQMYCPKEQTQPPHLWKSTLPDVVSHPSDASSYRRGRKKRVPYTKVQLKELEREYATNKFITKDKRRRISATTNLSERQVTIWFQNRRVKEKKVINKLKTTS
# [4] = blockers of DNA damage checkpoint Chk1 activation – imaging, HeLa, hydroxyurea, phospho-Chk1 antibody, percent positive cells, primary screen (AID 1186); details: hydroxyurea-induced phospho-Chk1 immunofluorescence imaging, higher = more signal
# [5] = blockers of DNA damage checkpoint Chk1 activation – imaging, HeLa, hydroxyurea, phospho-Chk1 nuclear intensity, primary screen (AID 1187); details: hydroxyurea-induced phospho-Chk1 immunofluorescence imaging, higher = more signal
SMILES,composite z-score [1],composite z-score (XIP peptide (Xip251-270)),z-score [2],z-score [3],z-score [4],z-score [5]
Cc1ccc(S[C@]2(C(=O)O)CC(=O)N(C(C)C)[C@@H]2c2ccc(CO)cc2I)cc1,0.534 (inactive),0.837,0.14,-3.85 (inactive),-0.366 (inactive),0.0562 (inactive)
COC(=O)[C@@]1(Cc2ccc(F)cc2)[C@H]2c3cc(C(=O)N(C)C)n(Cc4cc(F)c(F)c(F)c4)c3C[C@H]2CN1C(=O)c1ccccc1,0.0639 (inactive),0.626,-1.66,-3.48 (inactive),0.0893 (inactive),0.175 (inactive)
COCC(=C=CC[C@@H](O)c1cccc(OCCO)c1)C[C@@H](O)c1ccccn1,1.36 (inactive),0.141,-1.2,-4.8 (inactive),-1.08 (inactive),-0.725 (inactive)
COC(=O)[C@@]1(Cc2ccc(OC)cc2)[C@H]2c3cc(C(=O)N(C)C)n(Cc4ccccn4)c3C[C@H]2CN1C(=O)c1ccccc1,0.544 (inactive),-0.765,-1.54,-5.52 (inactive),-0.276 (inactive),-0.406 (inactive)
O=C1O[C@@H](c2ccccc2)[C@@H](c2ccccc2)N2[C@@H](c3ccccc3OCCO)[C@]3(C(=O)Nc4ccc(C#CC5=CCCCC5)cc43)[C@@H](C(=O)N3CCCCCCC3)[C@H]12,5.92 (inactive),0.797,-2,-13.8 (active),-0.0478 (inactive),-0.372 (inactive)
C=CC[C@@]1(C(=O)NCCN2CCOCC2)N=C(c2ccc(OCCCO)cc2)O[C@@H]1c1ccccc1N=[N+]=[N-],2.32 (inactive),-0.0559,-2.21,-6.17 (inactive),0.003 (inactive),-0.0928 (inactive)
CC(C)C(=C=CC[C@H](O)c1ccc(OCCO)cc1)CCO,0.427 (inactive),-0.107,-2.19,-3.96 (inactive),0.805 (inactive),0.505 (inactive)
Cc1ccc(N2C(=O)c3ccccc3[C@@H](C(=O)NC3CC3)[C@@H]2c2ccc(CO)cc2)nc1,-1.49 (inactive),-0.0549,-0.651,-1.95 (inactive),-0.0109 (inactive),-0.28 (inactive)
O=C1NC(=O)C2C1C=CC(C(O)c1cc(C(F)(F)F)cc(C(F)(F)F)c1)N2Nc1ccccn1 (stereo unspecified),0.604 (inactive),0.797,-0.352,-3.28 (inactive),0.429 (inactive),0.178 (inactive)
CC(C)NC(=O)[C@@]1(C)c2ccccc2C(=O)N(Cc2cc(C(F)(F)F)cc(C(F)(F)F)c2)[C@H]1c1ccc(CO)cc1,0.281 (inactive),0.427,-1.54,-3.76 (inactive),-0.281 (inactive),-0.197 (inactive)
C=CCC(OC(C)=O)[C@@H]1[C@@H](N(Cc2cccc3ccccc23)C(=O)c2ccc(-c3ccccc3)cc2)c2cc(OCCCO)ccc2N1C(=O)c1ccc2ccccc2c1 (stereo partly specified),-0.176 (inactive),0.0439,-1.55,-1.35 (inactive),0.145 (inactive),-0.0284 (inactive)
C=C(/C(=C/C[C@H](OC(C)=O)c1ccccc1OCCO)c1cnc2ccccc2c1)C(C)C,0.609 (inactive),-0.167,-2.76,-5.41 (inactive),0.284 (inactive),-0.141 (inactive)
O=C1C[C@@](C(=O)NCCN2CCOCC2)(c2ccc([N+](=O)[O-])cc2)[C@@H](c2ccc(CO)cc2I)N1CC12CC3CC(CC(C3)C1)C2,0.634 (inactive),0.761,-2.04,-3.99 (inactive),-0.894 (inactive),-1.24 (inactive)
COc1cc2c(cc1O)C(c1cccs1)N(C)CC2 (stereo unspecified),-0.721 (inactive),0.594,-1.12,-3.91 (inactive),-0.428 (inactive),-0.628 (inactive)
CC1CC/C=C\[C@H]2OC34C=CCN(C(C)(C)C)C(=O)[C@H]3N(C(C)CO)C(=O)[C@@H]4C2C(=O)O1 (stereo partly specified),-0.323 (inactive),-1.08,0.0549,-5.51 (inactive),0.714 (inactive),-0.0558 (inactive)
CCCC[C@H]1OB(O)C[C@H]2C1=C(COC)Cn1c(=O)n(-c3ccccc3)c(=O)n12,0.81 (inactive),-0.305,-1.29,-2.41 (inactive),-0.503 (inactive),-0.639 (inactive)
